High-throughput results as filed in PubChem BioAssay.
E coli growth-1 – inhibitors of Escherichia coli growth. 0.21% of 330,000 active. AID 1053175. OD600, 23 h; active compounds read low. OD600 absorbance (concentration not given with the values);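 active = OD600 absorbance below the run mean of sample wells minus 3.6 SD, in any replicate, cut at about 0.56 in these data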
phage Ecoli inh – E. coli growth loss with phage present | growth absorbance | inhibition, % at 11.9 µM | 0.26% of 360,000 active | AID 651602; in the data active = inhibition above about 11%
AddAB inh – less growth of phage-infected E. coli with AddAB; E. coli expressing H. pylori AddAB, absorbance growth; inhibition, % at 11.9 µM; 0.29% of 330,000 active; in the data active = inhibition above about 12%;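 note: 0% = vehicle wells of infected cells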
Tat export inh – inhibitors of E. coli Tat protein transport; inhibition, % at 10 µM; AID 488895; E. coli MC4100 TorA-mCherry Tat export, fluorescence; 0.036% of 340,000 active;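 active = mean replicate inhibition at least 50% and at least half of replicates individually reaching 50%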;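 note: exported cargo escapes ClpAP degradation while cytoplasmic cargo is degraded and loses fluorescence; 0% = median of neutral control wells and 100% = median of NaSCN control wells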
PfHsp90 set2 – growth inhibition of yeast expressing Plasmodium Hsp90. S. cerevisiae expressing PfHsp90, BacTiter-Glo ATP, 48 h; yeast lacking PDR1 and PDR3 efflux regulators. AID 504621. 0.32% of 310,000 active. inhibition, % at 9.4 µM;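 active = every replicate shows inhibition above about 80%, whatever the replicate mean, limit read from the data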;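 note: 0% = DMSO neutral controls and 100% = 20 µM radicicol positive controls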
E coli growth-2 – reduces bacterial viability in AddAB counter-screen. E. coli V3065 growth, OD600 absorbance, 18 h. inhibition, % at 11.9 µM. 0.27% of 330,000 active;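 active = inhibition above the campaign's mean inhibition across all tested compounds plus 3 SD, cut at about 9.9% in these data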;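 note: uninfected addAB+ strain grown without phage in ampicillin broth; 0% = DMSO wells and 100% = ciprofloxacin 0.95 µg/ml wells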
AddAB conf – confirmation screen: growth loss of phage-infected E. coli expressing H. pylori AddAB; AID 488942; E. coli V3065 expressing H. pylori AddAB, T4 phage, OD; T4 phage with gene 2 nonsense mutations; shares compounds with AddAB inh; inhibition, % at 11.9 µM; 64% of 880 active;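 active = mean inhibition above a set limit taken from the earlier primary screen, cut at about 13% in these data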;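 note: higher means less bacterial growth since AddAB block lets phage replicate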
RecBCD counter – reduces growth of phage-infected RecBCD+ E. coli, AddAB inhibitor counter-screen | shares compounds with AddAB inh | E. coli V66 + mutant T4 phage, OD growth | inhibition, % at 11.9 µM | 73% of 880 active | AID 488955;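 active = mean inhibition above the mean of solvent-only control wells plus 3 SD, cut at about 4% in these data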;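 note: optical density read after an 18 h incubation at 37 °C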
Bact viability – reduces bacterial viability, AddAB inhibitor counter-screen. 35% of 880 active. absorbance (AddAB counterscreen). shares compounds with AddAB inh. inhibition, % at 11.9 µM; in the data active = inhibition above about 25%
RecBCD conf – confirmation: growth loss of phage-infected RecBCD+ E. coli (RecBCD inhibitor screen) | shares compounds with phage Ecoli inh | E. coli V66 + T4 2- phage, growth OD | inhibition, % at 11.9 µM | 45% of 890 active | AID 651982;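 active = mean inhibition over triplicates exceeding the hit threshold derived in the original primary screen, cut at about 11% in these data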
Ecoli viability – counter-screen for RecBCD inhibitors: inhibitors of bacterial viability; shares compounds with phage Ecoli inh; E. coli viability, absorbance (OD) growth; inhibition, % at 11.9 µM; 29% of 890 active; AID 651983; in the data active = inhibition above about 20%;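 note: E. coli strain V66 grown with compound alone and no phage infection; 0% = bacteria with DMSO vehicle only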
AddAB phage OD – growth loss of phage-infected AddAB E. coli, RecBCD counter-screen. E. coli expressing H. pylori AddAB + T4 phage, OD growth; gene 2 mutant T4, recBCD-deleted host. 45% of 890 active. AID 651984. inhibition, % at 11.9 µM. shares compounds with phage Ecoli inh;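 active = mean inhibition above the solvent-only control wells' mean plus 3 SD, cut at about 22% in these data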;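 note: higher means less bacterial growth from phage killing when AddAB is blocked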
* = called active by the depositor; ? = inconclusive; . = no result given. Shown are actives, neighbours in structure and some others; about 0.69% of the full set was active somewhere.

SMILES	E coli growth-1	phage Ecoli inh	AddAB inh	Tat export inh	PfHsp90 set2	E coli growth-2	AddAB conf	RecBCD counter	Bact viability	RecBCD conf	Ecoli viability	AddAB phage OD
CCN(CC)c1ccc(C=NNC(=S)NCc2ccccc2)c(O)c1	0.68	.	.	.	.	.	.	.	.	.	.	.
COc1ccc(NC(=O)c2ccc([N+](=O)[O-])o2)cc1	0.47*	19*	58*	-12	-3	80*	100*	17*	46*	15*	18	100*
CNC(=S)N1CCN(c2c(F)cc3c(=O)c(C(=O)O)cn(C4CC4)c3c2OC)CC1C (configuration not stated)	0.045*	100*	101*	73*	-33	99*	100*	101*	99*	101*	103*	103*
CCCCCCCNC(=O)C1(CC2CC(c3cccc(Br)c3)=NO2)CCN(C(=O)Cc2ccc(F)cc2)CC1 (configuration not stated)	0.7	.	1	-8	-26	1	.	.	.	.	.	.
O=c1[nH]cc(F)c(=O)[nH]1	.	53*	48*	11	-15	44*	45*	38*	41*	63*	53*	70*
O=C(O)CC1S/C(=N/N=Cc2ccccn2)NC1=O (configuration not stated)	0.64	.	.	.	.	.	.	.	.	.	.	.
Oc1c(C(Nc2ccccn2)c2ccccn2)ccc2cccnc12 (configuration not stated)	0.66	16*	17*	3	4	14*	7	9.8*	2	5	9	7
O=C(NNC(=O)c1ccc2ccccc2c1O)c1ccccc1Cl	0.71	12*	14*	-4	.	15*	10	10*	8	-1	0	6
Cc1ccsc1C=NNC(=O)CNC(=O)c1c(F)cccc1Cl	0.69	.	.	.	.	.	.	.	.	.	.	.
O=C(Nc1cccnc1)c1ccc([N+](=O)[O-])o1	0.41*	20*	97*	-37	8	96*	98*	20*	91*	13*	17	101*
Nn1c(-c2ccc(F)cc2)nc2ccccc2c1=O	0.67	2	0	-5	-13	2	.	.	.	.	.	.
CCC(=O)NC(c1cc(Cl)c2cccnc2c1O)C(C)C (configuration not stated)	0.66	18*	15*	-3	-1	17*	4	12*	5	5	8	13
Oc1ccccc1C(Nc1nccs1)c1ccc2cccnc2c1O (configuration not stated)	0.69	12*	13*	6	12	17*	9	12*	10	8	10	9
N#Cc1ccc(-c2ccc(C3Nc4ccccc4C(=O)N3O)o2)cc1 (configuration not stated)	0.69	8	8	-7	9	6	.	.	.	.	.	.
Cc1cc([N+](=O)[O-])ccc1-c1ccc(C2Nc3ccccc3C(=O)N2O)o1 (configuration not stated)	0.59	24*	31*	6	?	27*	22*	24*	19	18*	21*	21
C=CCNC(=S)N/N=C(\C)c1cccnc1	.	1	1	2	.	-1	.	.	.	.	.	.
C/C(=N\N=C1\NC(=O)C(CC(=O)O)S1)c1ccccn1 (configuration not stated)	.	26*	19*	.	.	17*	26*	22*	24	22*	25*	28*
CC(C)CC(CC#N)N1CCN(Cc2ccccc2)CCC1=O (configuration not stated)	0.68	.	.	.	.	.	.	.	.	.	.	.
Nc1nc(=S)c2ncn([C@@H]3O[C@H](CO)[C@@H](O)[C@H]3O)c2[nH]1	.	72*	89*	-25	-3	76*	91*	63*	73*	57*	75*	81*
O=C(SCc1c(O)c2ccccc2oc1=O)c1ccccc1	.	3	.	.	.	.	.	.	.	.	.	.
